Records with an inconclusive call do not appear. Active and inactive are the calls of the source. Calls follow the shape of the full dose curve.
Test: qHTS assay to identify small molecule antagonists of the estrogen receptor alpha (ER-alpha) signaling pathway using the BG1 cell line (AID 743080);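 also: BG1 cells stimulated with 17beta-estradiol alongside compound; nearly all actives have a fitted effect of over 25% in size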
Conditions: BG1Luc4E2 ERE-luciferase antagonist mode, luminescence; series mostly up to 70.3 µM
From the text: National Center for Advancing Translational Sciences [NCATS]
NIH Chemical Genomics Center [NCGC]
U.S. Environmental Protection Agency [EPA]
National Institutes of Environmental Health Sciences [NIEHS]
National Toxicology Program [NTP]
U.S. Food and Drug Administration [FDA]
Estrogen receptor (ER), a nuclear hormone receptor, plays an important role in development, metabolic homeostasis and reproduction. Endocrine disrupting chemicals (EDCs) and their interactions with steroid hormone receptors like ER causes disruption of normal endocrine function. Therefore, it is important to understand the effect of environmental chemicals on the ER signaling pathway. To identify ER antagonists, BG1-Luc-4E2 cell line (provided by Dr. Michael Denison from University of California) has been used to screen the Tox21 10K compound library. BG1Luc4E2 cell line endogenously expresses full-length ER-alpha and is stably transfected with a plasmid containing four estrogen responsive elements (ERE) upstream of a luciferase reporter gene.
Tox21 Assay Protocol Summary:
BG1-Luc-4E2 cells were cultured in phenol red free assay medium containing 10% charcoal stripped FBS for 5 days before the assay was performed. The cells were dispensed at 4,000 cells/4 uL of assay medium per well into white wall/solid-bottom 1536-well plates using a Multidrop Combi (ThermoFisher Scientific, Waltham, MA) dispenser. The assay plates were incubated at a 37C and 5% CO2 for 24 h, and then 23 nL of compounds dissolved in DMSO, positive controls or DMSO only was transferred to the assay plate using a Pintool station (Kalypsys, San Diego, CA), followed by addition of 1 uL of 17beta-estradiol in assay medium using a Flying Reagent Dispenser (Aurora Discovery, San Diego, CA). After the plates were incubated at 37 C and 5% CO2 for 21.5 h, 1 uL of CellTiter-Fluor reagent (Promega, Madison, WI) of measuring cytotoxicity was added using Flying Reagent Dispenser (FRD) to each well. The assay plates were incubated at 37 C and 5% CO2 for additional 30 min and the fluorescence intensity was quantified by a ViewLux plate reader (PerkinElmer, Shelton, CT). For measuring luciferase reporter gene activity, 4 uL of ONE-Glo reagent (Promega) was added to each plate using an FRD and luminescence was quantified by a ViewLux plate reader after 30 min incubation at room temperature.

Compound | outcome
Cc1c(NC(=O)c2cccnc2)c(=O)n(-c2ccccc2)n1C | inactive
CC1(C)Cc2cccc(N)c2O1 | inactive
COP(=O)(O)OP(=O)(O)OC | inactive
CC1(C)Oc2ccc(C#N)cc2[C@@H](N2CCCC2=O)[C@@H]1O | inactive
CCCc1ccc(O)cc1 | inactive
CN(C)CCCCl | inactive
CC/C(C)=N\O[Si](C)(O/N=C(\C)CC)O/N=C(\C)CC | inactive
COC(=O)c1cc(Cl)cc(Cl)c1 | inactive
CC12CCC(C1)C(C)(C)C2O (stereo not given) | inactive
CC1(C)[C@H]2CC[C@](C)(C2)[C@H]1O | inactive
CN(C)CCN(C)CCO | inactive
O=C1OCCO1 | inactive
COC(=O)c1cccc(Cl)c1 | inactive
CC1(C)CC(OC(=O)CCCCCCCCC(=O)OC2CC(C)(C)NC(C)(C)C2)CC(C)(C)N1 | inactive
CC(C)COC(=O)c1ccccc1 | inactive
C=CCCCCCCCCC(=O)OCCCC | inactive
CC(=O)CC(=O)OC(C)(C)C | inactive
c1ccc(-c2nn[nH]n2)cc1 | inactive
NCC1(Cc2noc(=O)[nH]2)CCCCC1 | inactive
CC(C)C1OCCN1CCOC(=O)NCCCCCCNC(=O)OCCN1CCOC1C(C)C (stereo not given) | inactive

Compound | outcome
CC1=C(C(=O)O)N2C(=O)[C@@H](NC(=O)[C@H](N)C3=CCC=CC3)[C@H]2SC1 | inactive
O=C(CCCCC(=O)Nc1c(I)cc(I)c(C(=O)O)c1I)Nc1c(I)cc(I)c(C(=O)O)c1I | inactive
C=CC(=O)OCC1CCCO1 (stereo not given) | inactive
O=C(Cn1ccnc1[N+](=O)[O-])NCc1ccccc1 | inactive
CC(C)c1ccc(C=O)cc1 | inactive
CO/N=C(/C(=O)N[C@@H]1C(=O)N2C(C(=O)[O-])=C(C[n+]3ccn4ncccc43)CS[C@H]12)c1nsc(N)n1 | inactive
C=CCCCC | inactive
CN(C)C(C)(C)CO | inactive
COC(C)(OC)OC | inactive
COc1ccc2c(c1)c1c3n2CCN(C)C3=NCC1 | inactive
CCCC(=O)OC/C=C(\C)CCC=C(C)C | inactive
CC1OCCC1=O (stereo not given) | inactive
O=C1CCC(=O)N1Cl | inactive
CCCC(CC)c1ccccc1 (stereo not given) | inactive
C[C@H]1[C@@H](c2ccccc2)NC(=O)N1C | inactive
CN1C[C@@H]2C[C@H]1CN2c1cc2c(cc1F)c(=O)c(C(=O)O)cn2C1CC1 | inactive
CCCCCCC1(C)CCC(=O)O1 (stereo not given) | inactive
CCCCCCCCCOC(=O)c1ccccc1C(=O)OCCCCCCCCC | inactive
CN(C)CCOC(=O)C(c1ccccc1)C1(O)CCCC1 (stereo not given) | inactive
O=C(O)c1cc2ccccc2nc1C(=O)O | inactive

From PubChem BioAssay (Tox21)
